# Laboratory results: PubChem BioAssay (EPA / NIEHS)
# Values joined by “and” are separate entries in the source; they are usually repeats but may differ in a detail not shown here. Identical values can stand only once. The source holds several records for some structures; these can differ, active in one and inactive in another. Active and inactive are the calls of the source. Rule for the calls: active = hit-call score of the fitted dose curve at least 0.9, where 1 is the maximum; inactive = score below 0.9.
# Columns and labels:
# [1] = read-out: Vascular endothelial growth factor receptor 2 (Homo sapiens) (UniProt P35968); assay: BSK_4H_VEGFRII: BioMAP Diversity Plus: 4H Assay for Vascular endothelial growth factor receptor 2 (VEGFR2) Biomarker Activity (AID 2283031); settings: primary human endothelial cells (HUVEC); actives raise or lower the signal;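 for AC50: cell-surface VEGFR2 protein level quantified by ELISA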
# Procedure, shortened: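 VEGFRII levels on human vascular endothelial primary cells were determined by ELISA at 24 hours post-dosing, with gain- or loss-of-signal fitted against DMSO controls.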
# [2] = read-out: Human Leukocyte Antigen - DR isotype (HLADR), HLA-DRA (gene 3122); assay: BSK_BE3C_HLADR: BioMAP Diversity Plus: BE3C Assay for Human Leukocyte Antigen - DR isotype (HLADR) Biomarker Activity (AID 2283032); settings: primary human bronchial epithelial cells; actives raise or lower the signal
# Procedure, shortened: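 Human primary bronchial epithelial cells (BE3C system) exposed to compound for 24 hours; cell-surface HLA-DR measured by ELISA, fitted bidirectionally relative to DMSO. Total protein by SRB in parallel cultures tracked cytotoxicity.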
# [3] = read-out: Vascular cell adhesion molecule 1 (VCAM1), VCAM1 (gene 7412); assay: BSK_4H_VCAM1: BioMAP Diversity Plus: 4H Assay for Vascular cell adhesion molecule 1 (VCAM1) Biomarker Activity (AID 2283033); settings: primary human endothelial cells (HUVEC); actives raise or lower the signal
# Procedure, shortened: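 Primary human umbilical vein endothelial cells, 4H stimulation system, treated for 24 h; cell-surface VCAM-1 quantified by ELISA. Bidirectional fitting against DMSO; cytotoxicity tracked by SRB total-protein staining in parallel cultures.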
# [4] = read-out: Interferon-gamma inducible Protein 10 (IP10), CXCL10 (gene 3627); assay: BSK_BE3C_IP10: BioMAP Diversity Plus: BE3C Assay for Interferon-gamma inducible Protein 10 (IP10) Biomarker Activity (AID 2283034); settings: primary human bronchial epithelial cells; actives raise or lower the signal
# Procedure, shortened: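 Primary human bronchial epithelial cells, with IP-10 measured by ELISA 24 hours after chemical dosing. Bidirectional fit against DMSO; cytotoxicity checked by SRB total protein staining in parallel cultures.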
# [5] = read-out: Monokine induced gamma interferon (MIG), CXCL9 (gene 4283); assay: BSK_BE3C_MIG: BioMAP Diversity Plus: BE3C Assay for Monokine induced gamma interferon (MIG) Biomarker Activity (AID 2283035); settings: primary human bronchial epithelial cells; actives raise or lower the signal;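 for outcome: MIG protein measured by ELISA in BE3C cultures after 24 h of dosing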
# Procedure, shortened: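 Primary human bronchial epithelial cells treated for 24 h; MIG levels measured by ELISA, fitted bidirectionally versus DMSO. Parallel SRB total-protein staining assessed cytotoxicity.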
# [6] = read-out: Transforming growth factor beta 1 (TGFb1), TGFB1 (gene 7040); assay: BSK_BE3C_TGFb1: BioMAP Diversity Plus: BE3C Assay for Transforming growth factor beta 1 (TGFb1) Biomarker Activity (AID 2283036); settings: primary human bronchial epithelial cells; actives raise or lower the signal
# Procedure, shortened: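 Primary human bronchial epithelial cells dosed with chemical; TGF-b1 measured by ELISA 24 h after dosing. Bidirectional curve fitting against DMSO negative control; SRB total-protein staining in parallel cultures gauged cytotoxicity.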
# [7] = read-out: Plasminogen activator inhibitor-1 (PAI1), SERPINE1 (gene 5054); assay: BSK_BE3C_PAI1: BioMAP Diversity Plus: BE3C Assay for Plasminogen activator inhibitor-1 (PAI1) Biomarker Activity (AID 2283037); settings: primary human bronchial epithelial cells; actives raise or lower the signal
# Procedure, shortened: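 Primary human bronchial epithelial cells (BE3C system) exposed 24 h; PAI-1 quantified by ELISA. Parallel sulforhodamine B staining of total protein flags cytotoxicity. Bidirectional fit versus DMSO.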
# [8] = read-out: urokinase plasminogen activator (uPA), PLAU (gene 5328); assay: BSK_BE3C_uPA: BioMAP Diversity Plus: BE3C Assay for urokinase plasminogen activator (uPA) Biomarker Activity (AID 2283038); settings: primary human bronchial epithelial cells; actives raise or lower the signal;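 for outcome: uPA protein level quantified by ELISA in cell cultures; uPA read one day after compound addition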
# Procedure, shortened: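 Measured by ELISA: uPA from human primary bronchial epithelial cells 24 h after chemical treatment. Values derive from bidirectional curve fitting with DMSO serving as negative control. Total protein by SRB staining in parallel wells flagged overt cytotoxicity.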
# [9] = read-out: Urokinase-type plasminogen activator receptor (uPAR), PLAUR (gene 5329); assay: BSK_BE3C_uPAR: BioMAP Diversity Plus: BE3C Assay for Urokinase-type plasminogen activator receptor (uPAR) Biomarker Activity (AID 2283039); settings: primary human bronchial epithelial cells; actives raise or lower the signal;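 for outcome: cells exposed to compound for one day before measurement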
# Procedure, shortened: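 Primary human bronchial epithelial cells dosed for 24 h; uPAR quantified by ELISA with bidirectional fitting against DMSO. Overt cytotoxicity assessed in parallel cultures by SRB total-protein staining (0.1% SRB, 560 nm).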
# [10] = read-out: Interleukin-6 (IL6), IL6 (gene 3569); assay: BSK_CASM3C_IL6: BioMAP Diversity Plus: CASM3C Assay for Interleukin-6 (IL6) Biomarker Activity for (AID 2283040); settings: primary human coronary artery smooth muscle cells; actives raise or lower the signal
smiles,measurement,setting,value
CC(C)(c1ccccc1)c1ccc(O)cc1,outcome,[1],inactive
same,AC50,[2],30.4 µM (active)
same,AC50,[3],32.1 µM (active)
same,AC50,[4],30.5 µM (active)
same,AC50,[5],32.2 µM (active)
same,AC50,[6],33.4 µM (active)
same,AC50,[7],34.1 µM (active)
same,outcome,[8],inactive
same,outcome,[9],inactive
same,outcome,[10],inactive
O=C(NC(=O)c1cc(F)c(F)cc1Cl)Nc1cc(F)ccc1N1CCC(C(=O)O)CC1,outcome,[1],inactive
same,outcome,[2],inactive
same,outcome,[3],inactive
same,outcome,[4],inactive
same,outcome,[5],inactive
same,outcome,[6],inactive
same,outcome,[7],inactive
same,outcome,[8],inactive
same,outcome,[9],inactive
same,outcome,[10],inactive
CN(C)c1nc(=O)n(C2CCCCC2)c(=O)n1C,outcome,[1],inactive
same,outcome,[2],inactive
same,outcome,[3],inactive
same,outcome,[4],inactive
same,outcome,[5],inactive
same,outcome,[6],inactive
same,outcome,[7],inactive
same,outcome,[8],inactive
same,outcome,[9],inactive
same,outcome,[10],inactive
CC#Cc1cc(C)nc(Nc2ccccc2)n1,outcome,[1],inactive
same,outcome,[2],inactive
same,AC50,[3],18.1 µM (active)
same,outcome,[4],inactive
same,outcome,[5],inactive
same,outcome,[6],inactive
same,outcome,[7],inactive
same,outcome,[8],inactive
same,outcome,[9],inactive
same,outcome,[10],inactive
CCC(=O)O[C@H]1CC[C@H]2[C@@H]3CCC4=CC(=O)CC[C@]4(C)[C@H]3CC[C@]12C,AC50,[1],28 µM (active)
same,AC50,[2],32.9 µM (active)
same,AC50,[3],37.4 µM (active)
same,outcome,[4],inactive
same,outcome,[5],inactive
same,outcome,[6],inactive
same,outcome,[7],inactive
same,outcome,[8],inactive
same,outcome,[9],inactive
C[C@]12CCC(=O)C=C1CC[C@@H]1[C@@H]2CC[C@@]2(C)[C@H]1CC[C@]2(C)O,outcome,[1],inactive
same,outcome,[2],inactive
same,outcome,[3],inactive
same,outcome,[4],inactive
same,outcome,[5],inactive
same,outcome,[6],inactive
same,outcome,[8],inactive
same,outcome,[9],inactive
same,outcome,[10],inactive
C=CC(N)=O,outcome,[1],inactive
same,outcome,[2],inactive
same,outcome,[3],inactive
same,outcome,[4],inactive
same,outcome,[5],inactive
same,outcome,[6],inactive
same,outcome,[8],inactive
same,outcome,[9],inactive
same,outcome,[10],inactive
CCOCCOC(C)=O,outcome,[2],inactive
same,outcome,[3],inactive
same,outcome,[4],inactive
same,outcome,[5],inactive
same,outcome,[6],inactive
same,outcome,[7],inactive
same,outcome,[8],inactive
same,outcome,[9],inactive
same,outcome,[10],inactive
O=C(O)C(F)(F)C(F)(F)C(F)(F)C(F)(F)C(F)(F)C(F)(F)C(F)(F)C(F)(F)F,outcome,[1],inactive
same,AC50,[2],29.7 µM (active) and 44.1 µM (active) and 45.2 µM (active)
same,AC50,[3],41.7 µM (active)
same,outcome,[3],inactive
same,AC50,[4],27.7 µM (active) and 45.9 µM (active) and 43.7 µM (active)
same,AC50,[5],32.7 µM (active) and 50.1 µM (active) and 52.7 µM (active)
same,AC50,[6],26.2 µM (active)
same,AC50,[8],37.2 µM (active) and 49.1 µM (active) and 30 µM (active)
same,AC50,[9],35.1 µM (active) and 47.8 µM (active) and 48.6 µM (active)
same,outcome,[10],inactive
Cc1ccccc1CO[C@@H]1C[C@@]2(C(C)C)CC[C@]1(C)O2,outcome,[2],inactive
same,outcome,[3],inactive
same,outcome,[4],inactive
same,outcome,[5],inactive
same,outcome,[6],inactive
same,outcome,[7],inactive
same,AC50,[8],11.2 µM (active)
same,outcome,[9],inactive
same,outcome,[10],inactive
Cc1cc2c3c(c1)C(c1ccccc1)=N[C@@H](NC(=O)c1ccncc1)C(=O)N3CC2,outcome,[1],inactive
same,outcome,[2],inactive
same,outcome,[3],inactive
same,outcome,[4],inactive
same,outcome,[5],inactive
same,outcome,[6],inactive
same,outcome,[8],inactive
same,outcome,[9],inactive
same,outcome,[10],inactive
Oc1c(Cl)c(Cl)c(Cl)c(Cl)c1Cl,AC50,[2],8.2 µM (active) and 20.6 µM (active)
same,AC50,[3],10.2 µM (active) and 21.5 µM (active)
same,AC50,[4],5.02 µM (active) and 5.67 µM (active)
same,AC50,[5],11.8 µM (active) and 30.3 µM (active)
same,AC50,[6],9.53 µM (active)
same,outcome,[6],inactive
same,AC50,[8],4.12 µM (active) and 14.7 µM (active)
same,AC50,[9],7.14 µM (active) and 24.6 µM (active)
same,outcome,[10],inactive
CC(C)C(=O)OCC(C)(C)C(OC(=O)C(C)C)C(C)C (stereo not given),outcome,[2],inactive
same,outcome,[3],inactive
same,outcome,[4],inactive
same,outcome,[5],inactive
same,outcome,[6],inactive
same,outcome,[7],inactive
same,outcome,[8],inactive
same,outcome,[9],inactive
same,outcome,[10],inactive
Clc1ccc(C(Cl)(Cl)Cl)cc1,outcome,[1],inactive
same,outcome,[2],inactive
same,outcome,[3],inactive
same,outcome,[4],inactive
same,outcome,[5],inactive
same,outcome,[6],inactive
same,outcome,[8],inactive
same,outcome,[9],inactive
same,outcome,[10],inactive
c1ccc(-c2ccccc2)cc1,outcome,[2],inactive
same,outcome,[3],inactive
same,outcome,[4],inactive
same,outcome,[5],inactive
same,outcome,[6],inactive
same,outcome,[7],inactive
same,outcome,[8],inactive
same,outcome,[9],inactive
same,outcome,[10],inactive
